We go through 39 molecules from ChEMBL document CHEMBL3988442, “University of Dundee, Small-Polar-MMV Screening Library” (2021).

This experiment concerns the target AMP-activated protein kinase, AMPK (Homo sapiens) (UniProt P54646+O43741+P54619+Q9UGJ0+Q9Y478+Q13131+Q9UGI9). The experiment is described as follows: AMP-dependent Kinase enzyme assay. An in vitro enzyme assay that detects ADP turnover that is directly proportional to AMPK activity. This uses naive AMPK that is activated during the assay with MK-8722. The format is functional. Further details: scale not given: direction of the effect not stated beside the values. Conditions: 30 µM.
`CC(C)c1ccc(CN2CCCC3(CC2)CN(C)C(=O)O3)cc1` (centres undefined): the Percent Effect came to 9.6%.
For the molecule `CC(C)(C)c1ccc(-n2ncc3c2CCCC3N)cc1` (centres undefined), the Percent Effect is 5.4%.
The figure for `CC(C)Cc1cc(CNC(=O)c2cccc3c2OCC3)no1` is 3.36%; for `CCCC(=O)NC1CCCN(c2nc3ccccc3cc2CO)C1` (centres undefined) it is 6.66%; for `OC(CNCc1nnc2ccccn12)c1ccc2c(c1)OCCCO2` (centres undefined) it is 9.77%.
The figure for `Cc1nc2c(c(NCCNC(=O)C(C)C)n1)Cc1ccccc1OC2` is 3.56%.
As to `COCc1nc(C2CC2)nn1-c1ccccc1Cl`, the Percent Effect was -1.23%.
The figure for `Cc1noc(C)c1CNC(=O)NCCC(=O)N1CCCc2ccccc21` is -2.4%; for `CN(C)C(=O)CN1CCC(c2c(C(N)=O)sc3ncccc23)C1` (centres undefined) it is 14.7%.
The figure for `CN(C)c1nc(N)nc(CN2CCC(c3nc4ccccc4o3)CC2)n1` is -11.3%.
For the molecule `CCCNC(=O)CNC(=O)CC1CCCc2cc(OC)ccc21` (centres undefined), the Percent Effect was -4.21%.
The figure for `CCCc1ccc(CN2CCC3(CCC(=O)N(C(C)C(=O)O)C3)CC2)o1` (centres undefined) is 31.1%; for `FC(F)(F)Oc1cccc(CNCc2ccc(-n3cncn3)nc2)c1` it is 12.8%; for `CCc1ccsc1C(=O)NC(C#N)CC` (centres undefined) it is 2.87%.
The figure for `O=C(C1COCCO1)N1CCN(CC(F)(F)F)c2ccccc21` (centres undefined) is 12.8%.
The figure for `c1ccc2oc(C3CCN(Cc4ncon4)CC3)nc2c1` is -10.5%.
`CC(NC(=O)Nc1ccc(-c2csnn2)cc1)C(=O)NC(C)(C)C` (centres undefined): the Percent Effect is -8.32%.
The figure for `CCN1CC2(CCN(CC3CCCO3)CC2)OC1=O` (centres undefined) is -9.49%; for `Cc1c(NC(=O)NC(C)CCO)cccc1OC1CCCC1` (centres undefined) it is -7.69%.
Take `COc1cccc(S(=O)(=O)N2CCN(C)[C@@H]3CS(=O)(=O)C[C@@H]32)c1`: the Percent Effect amounted to 1.52%.
The figure for `Cc1nc(CNC(=O)Nc2c(C)n[nH]c2C)cs1` is -7.09%; for `Cc1cc(NCCNc2cccnc2)nc(N)n1` it is -11.6%.
The figure for `CC(C)c1nnc(CN2CC(n3cccn3)C2)o1` is -4.54%.
The figure for `COc1ccc(C)nc1NC(=O)Cc1c(C)nn(C)c1C` is 2.12%.
Consider `COc1ccnc(CNc2nc(C)nc(C)c2C)c1`, for which the Percent Effect was -6.37%.
`Cc1nc(C)c(C(=O)N2CCc3c(Cl)cccc32)o1`: the Percent Effect is 1.75%.
The figure for `Cc1nnc(NC(=O)NCCCN2CCC(C(N)=O)CC2)s1` is 5.59%; for `CC(C)N(C(=O)Cn1cc(Cl)cn1)c1ccccc1` it is -3.03%; for `Cc1ccnc(NC(=O)c2ccc(C)o2)c1` it is 9.16%.
The figure for `Cc1n[nH]c(C)c1CCNC(=O)Nc1ccc(S(C)(=O)=O)cc1` is 4.13%.
The figure for `COc1ccc(Cl)cc1-n1nc(C2CCCC2)nc1Cn1cnnn1` is -6.62%; for `O=C(O)CN(Cc1ccsc1)CC1CCCO1` (centres undefined) it is 10.1%.
In the case of `CCC(NC(=O)C(C)(C)C)c1ccccc1C` (centres undefined), the Percent Effect was 5.82%.
The figure for `CNc1nc(C)c(C(=O)N2C[C@@H](C(=O)O)[C@H](C3CC3)C2)s1` is 3.27%; for `CC1CCN(Cc2ccccc2CNC(=O)C2CNC(=O)N2)CC1` (centres undefined) it is -1.18%; for `Cc1nc(CN2CCCC2Cn2cccn2)nc2ccccc12` (centres undefined) it is -8.75%.
The figure for `CCn1cc(CN(C)Cc2cnn(-c3ccc(F)cc3)c2)cn1` is 13.6%; for `Cc1nn(C)c(C)c1-c1ccc(=O)n(C(C)C(=O)NCc2ccco2)n1` (centres undefined) it is 17.2%.
The figure for `OCCC1CCN(c2ccnc3ccsc23)C1` (centres undefined) is 1.38%.
